Compound activity: PubChem BioAssay, National Center for Advancing Translational Sciences (NCATS)
Sampled rows, rich in hits. Any-hit rate of the full collection: about 4.6%.
D1 antag – antagonists of human D1 dopamine receptor. P21728. HEK293 TREx D1 cells, calcium flux, dopamine EC80; active compounds read low. activity change, negative = inhibition, % at 10 µM. hit rate 3.2% among 360,000. AID 504652; in the data active = activity change below about -30%; also: % is scaled to controls: 0 for no effect and ±100 for the full control effect
Target sequence (P21728 whole entry, looked up): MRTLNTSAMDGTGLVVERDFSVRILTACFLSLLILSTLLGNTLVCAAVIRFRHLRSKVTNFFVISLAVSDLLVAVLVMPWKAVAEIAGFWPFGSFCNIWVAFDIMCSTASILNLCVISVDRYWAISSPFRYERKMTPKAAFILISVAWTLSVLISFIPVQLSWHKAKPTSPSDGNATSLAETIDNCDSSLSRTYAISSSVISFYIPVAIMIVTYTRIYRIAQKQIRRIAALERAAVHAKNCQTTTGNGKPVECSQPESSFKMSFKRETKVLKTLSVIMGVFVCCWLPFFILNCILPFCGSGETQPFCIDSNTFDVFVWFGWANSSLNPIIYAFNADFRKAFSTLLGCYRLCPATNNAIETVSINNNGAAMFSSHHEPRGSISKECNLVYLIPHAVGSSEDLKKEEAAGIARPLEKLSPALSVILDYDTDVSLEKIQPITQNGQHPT
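Calcium flux readout: force-coupled, inducible Hek293 Trex D1 line, cells induced overnight at 30 C with tetracycline, dye-loaded 30–90 min at RT. Antagonism scored against EC80 dopamine challenge given 180 s after compound.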
D1 agonist – activates the human D1 dopamine receptor; P21728; HEK293 T-REx D1 cells, calcium flux, agonist mode; activation, % at 2 µM; hit rate 1% among 360,000; AID 504660; also: 0% is about no effect
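Agonism was scored from calcium flux recorded over 180 s (1 read/s) after pintool compound addition, following a 10-cycle baseline. Cells were inducible force-coupled HEK293 TREx D1, plated overnight at 30 C and loaded with no-wash calcium dye.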
TRHR agonist – TRH receptor (human) agonism. activation, % at 2 µM. hit rate 0.18% among 360,000. TRHR cells, calcium flux fluo-8, FDSS agonist mode; also: 0% is about no effect
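Steps: seed TRHR cells overnight; add fluo-8 no-wash Ca dye, RT 30 min–1.5 h; record 10 s baseline; pin-transfer compounds; monitor fluorescence 1 cycle/s for the agonist window. Calcium increases flag candidate agonists.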
TRHR enhancer – allosterically enhances the human TRH receptor; TRHR cells, fluo-8 calcium fluorescence, EC20 TRH enhancement; enhancement, % at 2 µM; hit rate 0.66% among 360,000; P34981; in the data active = enhancement above about 30%; also: 0% is about no effect
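TRHR-expressing cells loaded with fluo-8 calcium dye were read kinetically (ex 480/em 530) during compound addition, then stimulated with an EC20 of TRH (10 nM final). Enhancement of the Gq-mediated intracellular calcium response was scored.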
D1 PAM – enhances dopamine response at the human D1 receptor | HEK293 TREx D1 cells, calcium flux, dopamine EC20 potentiation | potentiation, % at 10 µM | hit rate 0.036% among 360,000 | AID 504651; in the data active = potentiation above about 30%; also: 0% is about no effect
Starred values were filed as active, the others as inactive. Rule as the data show it, unless noted: active = activation above about 30%; inactive = the rest.

`Cc1ccc(NC(=O)COC(=O)Cc2c[nH]c3ccccc23)cc1C` gave D1 antag -75*, D1 agonist 1, TRHR agonist 0, TRHR enhancer 7 and D1 PAM -4.
`COc1ccccc1OCCSc1nc(N)cc(N)n1` gave D1 antag -84*, D1 agonist 0, TRHR agonist 0, TRHR enhancer 3 and D1 PAM -9.
For Nc1nc2ccccc2n1CCOc1ccccc1Cl the results were D1 antag -36*, D1 agonist 20, TRHR agonist 1, TRHR enhancer 1 and D1 PAM -6.
`Cc1cccc(CNC(=O)c2cccc(NC(=O)N3CCSc4ncccc43)c2)c1` gave D1 antag -35*, D1 agonist 1, TRHR agonist 0, TRHR enhancer -5 and D1 PAM -4.
For CC1CCC(C(C)C)C(OCC(O)CNC(C)c2ccccc2)C1 (stereo not given) the results were D1 antag 43, D1 agonist 33*, TRHR agonist -1, TRHR enhancer 2 and D1 PAM -1.
`COc1ccccc1/C=N/n1nnnc1N` gave D1 antag 5, D1 agonist 1, TRHR agonist 0, TRHR enhancer -6 and D1 PAM -3.
CCOc1ccc(NS(=O)(=O)c2cc(Cl)ccc2OC)cc1 was read as D1 antag 0, D1 agonist 0, TRHR agonist 0, TRHR enhancer 9 and D1 PAM 4.
CN(C(=O)c1ccc(NC(=O)Cc2cccc(NC(=O)C3CCCN(C(=O)CCc4ccccc4)C3)c2)cc1)C1CCCC1 (stereo not given) was read as D1 antag 6, D1 agonist 4, TRHR agonist 1, TRHR enhancer -1 and D1 PAM 2.
O=C(NNC(=S)NC(=O)C12CC3CC(CC(C3)C1)C2)c1ccncc1 was read as D1 antag 0, D1 agonist 136*, TRHR agonist 36*, TRHR enhancer 6 and D1 PAM -5.
`CC1CCCCN1S(=O)(=O)c1ccc(C(=O)N2CCOCC2)cc1` (stereo not given) gave D1 antag 4, D1 agonist 8, TRHR agonist -2, TRHR enhancer 33* and D1 PAM -9.
For Cc1ccc(OCC(=O)Nc2ccc([N+](=O)[O-])cc2)cc1 the results were D1 antag -39*, D1 agonist 7, TRHR agonist -1, TRHR enhancer -3 and D1 PAM -4.
For Cc1ccc2cc(CN(Cc3cccs3)Cc3nnnn3C(C)(C)C)c3nnnn3c2c1 the results were D1 antag -5, D1 agonist 3, TRHR agonist 0, TRHR enhancer 32* and D1 PAM -6.
For O=C(CN1C(=O)NC2(CCCC2)C1=O)Nc1ccc(Cl)c(C(F)(F)F)c1 the results were D1 antag -14, D1 agonist 2, TRHR agonist 4, TRHR enhancer 1 and D1 PAM -1.
COC(=O)CCC(=O)Nc1cccc(C(=O)Nc2cccc(Cl)c2)c1 was read as D1 antag 7, D1 agonist 31*, TRHR agonist 0, TRHR enhancer 4 and D1 PAM -2.
COc1cc(-c2[nH]ncc2CN(C)Cc2cc(C)[nH]n2)cc(OC)c1OC was read as D1 antag -13, D1 agonist 0, TRHR agonist -1, TRHR enhancer -6 and D1 PAM 2.
Cc1cc2c(s1)c1cnn(Cc3cccc(Cl)c3F)c(=O)c1n2C was read as D1 antag 11, D1 agonist 1, TRHR agonist 0, TRHR enhancer 2 and D1 PAM 6.
COc1ccc(S(=O)(=O)Cc2ccc(C(=O)N3CCC(C(N)=O)CC3)o2)cc1 was read as D1 antag -15, D1 agonist 1, TRHR agonist -1, TRHR enhancer -1 and D1 PAM -6.
C/C(=N\N1CCN(C2c3ccccc3-c3ccccc32)CC1)c1ccco1 was read as D1 antag 10, D1 agonist 4, TRHR agonist 0, TRHR enhancer 2 and D1 PAM 7.
For CC1Cc2cc(S(=O)(=O)NCCc3ccccc3)ccc2N1C(=O)C1CC1 (stereo not given) the results were D1 antag -3, D1 agonist 7, TRHR agonist -1, TRHR enhancer -2 and D1 PAM 3.
Cc1cc2n(n1)CCC(=O)N2Cc1ccc(C(=O)Nc2cc(Cl)ccc2C)cc1 was read as D1 antag -1, D1 agonist -2, TRHR agonist 0, TRHR enhancer 0 and D1 PAM 2.
For C#CCOCCOCCOCCNc1nc(N2CCN(C(=O)CCCCCCCCCCNC(=O)[C@@H](CCC(=O)O)n3cc(CCCCCN)nn3)CC2)nc(N2CCN(C(=O)CCCCCCCCCCNC(=O)[C@@H](CCC(=O)O)n3cc(CCCCCN)nn3)CC2)n1 the results were D1 antag -32*, D1 agonist 10, TRHR agonist 0, TRHR enhancer -10 and D1 PAM -6.
Screening NNC(=O)COc1ccccc1F returned D1 antag 15, D1 agonist 1, TRHR agonist 0, TRHR enhancer 5 and D1 PAM -7.
Screening COc1cc(/C=N/NC(=O)CCOc2ccccc2C)cc(Br)c1O returned D1 antag -7, D1 agonist 1, TRHR agonist -1, TRHR enhancer -1 and D1 PAM 6.
`OC(COc1ccccc1Cl)CN1CCN(CC(O)COc2ccccc2Cl)CC1` (stereo not given) gave D1 antag -82*, D1 agonist 99*, TRHR agonist 3, TRHR enhancer -5 and D1 PAM -6.
COCc1[nH]nc2c1C(c1c(F)cccc1Cl)C(C#N)=C(N)O2 (stereo not given) was read as D1 antag -4, D1 agonist 5, TRHR agonist 0, TRHR enhancer 4 and D1 PAM -4.
CCc1ccccc1Oc1ccc(S(=O)(=O)N2CCN(C)CC2)cn1 was read as D1 antag -13, D1 agonist 6, TRHR agonist 0, TRHR enhancer 40* and D1 PAM -2.
Screening CC(=O)NCc1nc2cccnc2n1Cc1ccccc1 returned D1 antag -32*, D1 agonist 0, TRHR agonist 0, TRHR enhancer -1 and D1 PAM 2.
`CCOC(=O)N1CCN(Cc2nc3c(c(=O)n(C)c(=O)n3C)n2Cc2cc(C)ccc2C)CC1` gave D1 antag -32*, D1 agonist 2, TRHR agonist -1, TRHR enhancer 10 and D1 PAM -7.
Screening Cc1ccc(CS(=O)(=O)CCC(=O)NCCc2ccccc2)cc1 returned D1 antag -14, D1 agonist 0, TRHR agonist -1, TRHR enhancer -3 and D1 PAM 1.
CC1=CC(=O)C(C(C)C)=C/C1=N/OS(=O)(=O)c1ccccc1 was read as D1 antag -31*, D1 agonist 11, TRHR agonist 1, TRHR enhancer -11 and D1 PAM -8.
